Data published in PubChem BioAssay (NCI).
About 79,000 compounds went through this panel and 15% of them were active in at least one assay; those are over-represented in the sample as a whole. Activity calls are given as the source filed them. Cut-off read from the data, not from the text of the source: active = growth inhibition above about 70%; inactive = the rest.

Key:
[1] = NCI Yeast Anticancer Drug Screen. Data for the rad52 strain (AID 147);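 note: 0% = growth of vehicle-treated control cultures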; conditions: S. cerevisiae rad52 mutant growth inhibition, stronger effect = higher value
Method in brief: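 Yeast strain carrying a DNA damage repair alteration was exposed to test compounds. Growth inhibition was measured relative to vehicle-treated controls.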

[2] = NCI Yeast Anticancer Drug Screen. Data for the wt1 strain (AID 149);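 note: 0% = growth of vehicle-treated wt1 cultures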; conditions: S. cerevisiae wt1 strain (SPY 50644) growth inhibition, stronger effect = higher value
Method in brief: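 Measured: growth of wt1 yeast under compound versus vehicle treatment, reported as inhibition.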

[3] = NCI Yeast Anticancer Drug Screen. Data for the rad50EPP+ strain (AID 151);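 note: 0% = growth of vehicle-treated control cultures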; conditions: S. cerevisiae rad50 mutant strain, stronger effect = higher value
Method in brief: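 Yeast strain carrying rad50 alteration (rad50EPP+) exposed to compounds; growth inhibition measured relative to vehicle-treated controls.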

[4] = NCI Yeast Anticancer Drug Screen. Data for the mgt1 strain (AID 153); conditions: S. cerevisiae mgt1 mutant growth inhibition, stronger effect = higher value
Method in brief: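 Yeast mgt1 strain (DNA repair/cell-cycle alteration panel) exposed to compounds; growth inhibition measured relative to vehicle-treated controls.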

[5] = NCI Yeast Anticancer Drug Screen. Data for the rad50 strain (AID 155);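 note: 0% = growth of vehicle-only cultures of the same strain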; conditions: S. cerevisiae rad50 strain growth inhibition, stronger effect = higher value
Method in brief: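 Growth of the mutant yeast was measured after compound exposure and referenced to vehicle-treated cultures.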

[6] = NCI Yeast Anticancer Drug Screen. Data for the mec2-1 strain (AID 157); conditions: S. cerevisiae mec2-1 strain, stronger effect = higher value
Method in brief: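 mec2-1 yeast strain, carrying an alteration in DNA damage repair or cell cycle control, was exposed to compounds; growth inhibition was measured relative to vehicle-treated controls.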

[7] = NCI Yeast Anticancer Drug Screen. Data for the rad14 strain (AID 159);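 note: 0% = growth of vehicle-treated control cultures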; conditions: S. cerevisiae rad14 strain growth inhibition, stronger effect = higher value
Method in brief: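 Here, inhibition of yeast growth was measured after compound exposure, using a strain with a genetic defect in DNA damage repair and vehicle-treated cultures as the reference.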

[8] = NCI Yeast Anticancer Drug Screen. Data for the sgs1 mgt1 strain (AID 161);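 note: 0% = growth of cultures given vehicle only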; conditions: S. cerevisiae sgs1 mgt1 strain, stronger effect = higher value
Method in brief: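 Yeast cells carrying a defined DNA-repair defect were exposed to test compounds. Growth inhibition was measured relative to vehicle-treated controls.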

[9] = NCI Yeast Anticancer Drug Screen. Data for the cln2 rad14 strain (AID 165);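 note: 0% = growth equal to vehicle treated cultures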; conditions: S. cerevisiae cln2 rad14 strain, stronger effect = higher value
Method in brief: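 Yeast carrying cln2 and rad14 alterations (cell cycle control and DNA damage repair) were exposed to compounds. Growth inhibition was measured against vehicle-treated controls.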

[10] = NCI Yeast Anticancer Drug Screen. Data for the bub3 strain (AID 167); conditions: S. cerevisiae bub3 mutant strain, stronger effect = higher value
Method in brief: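 Whole-cell yeast assay. The mutant strain was incubated with compounds, and growth inhibition was determined by comparison with vehicle-treated cells.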

[11] = NCI Yeast Anticancer Drug Screen. Data for the wt2 strain (AID 169);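 note: 0% = growth of vehicle-treated yeast cultures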; conditions: S. cerevisiae wt2 strain growth inhibition, stronger effect = higher value
Method in brief: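 Yeast cells were exposed to test compounds, and growth inhibition was measured relative to vehicle-treated controls.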

[12] = NCI Yeast Anticancer Drug Screen. Data for the sgs1 strain (AID 173);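 note: 0% = growth of vehicle-only control cultures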; conditions: S. cerevisiae sgs1 mutant, stronger effect = higher value
Method in brief: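 Yeast mutant strains carrying defined defects in DNA damage repair or cell cycle control were exposed to test compounds. Growth inhibition was scored against vehicle-treated controls.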

[13] = NCI Yeast Anticancer Drug Screen. Data for the mlh1 rad18 strain (AID 175); conditions: S. cerevisiae mlh1 rad18 strain growth inhibition, stronger effect = higher value
Method in brief: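 Growth inhibition of the yeast strain was measured after compound exposure and expressed relative to vehicle-treated controls. The strain carries defined defects in DNA damage repair.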

[14] = NCI Yeast Anticancer Drug Screen. Data for the rad18 strain (AID 177); conditions: S. cerevisiae rad18 mutant growth inhibition, stronger effect = higher value
Method in brief: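 Yeast carrying a defined DNA damage repair alteration were exposed to compounds. Growth inhibition was expressed relative to vehicle-treated controls.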

[15] = NCI Yeast Anticancer Drug Screen. Data for the mlh1 strain (AID 171);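 note: 0% = growth of vehicle-treated control cultures of the same strain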; conditions: S. cerevisiae mlh1 strain growth inhibition, stronger effect = higher value
Method in brief: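 Yeast carrying a defined genetic alteration in DNA damage repair or cell cycle control were exposed to test compounds. Growth inhibition was measured relative to vehicle-treated controls.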

[16] = at 5.0 µM (retest, dose inferred, filed as 0.5)
[17] = at 50.0 µM (retest, dose inferred, filed as 5.0)

Measured: growth inhibition

Cc1c(Cl)ccc2c1S(=O)(=O)c1cccc(Cl)c1-2
active: [5]; [16] 100% | [5]; [17] 100% | [6]; [16] 100% | [6]; [17] 100% | [10]; at 50.0 µM 81.3% | [13]; [16] 100% | [13]; [17] 100%
inactive: [1]; at 1.2 µM 0% | [1]; at 3.7 µM 0% | [1]; at 11.0 µM -4% | [1]; at 33.0 µM -9% | [1]; at 100.0 µM -9% | [2]; at 1.2 µM -6% | [2]; at 3.7 µM -2% | [2]; at 11.0 µM -1% | [2]; at 33.0 µM -15% | [2]; at 100.0 µM -1% | [3]; at 1.2 µM -12% | [3]; at 3.7 µM 12% | [3]; at 11.0 µM 7% | [3]; at 33.0 µM -37% | [3]; at 100.0 µM -17% | [4]; at 1.2 µM -2% | [4]; at 3.7 µM 1% | [4]; at 11.0 µM 9% | [4]; at 33.0 µM -5% | [4]; at 100.0 µM -8% | [5]; at 1.2 µM -22% | [5]; at 3.7 µM -9% | [5]; at 11.0 µM -30% | [5]; at 33.0 µM -17% | [5]; at 50.0 µM 20.8% | [5]; at 100.0 µM -3% | [6]; at 1.2 µM -24% | [6]; at 3.7 µM -31% | [6]; at 11.0 µM -32% | [6]; at 33.0 µM -28% | [6]; at 50.0 µM 29.5% | [6]; at 100.0 µM -32% | [7]; at 1.2 µM 2% | [7]; at 3.7 µM 6% | [7]; at 11.0 µM 2% | [7]; at 33.0 µM 5% | [7]; at 100.0 µM 5% | [8]; [16] -13% | [8]; [17] 28% | [8]; at 50.0 µM 20.9% | [9]; [16] 31% | [9]; [17] 28% | [9]; at 50.0 µM 0.75% | [10]; at 1.2 µM -27% | [10]; at 3.7 µM -13% | [10]; [16] 18% | [10]; at 11.0 µM 1% | [10]; at 33.0 µM -10% | [10]; [17] 51% | [10]; at 100.0 µM -18% | [11]; at 1.2 µM -10% | [11]; at 3.7 µM -9% | [11]; at 11.0 µM -12% | [11]; at 33.0 µM -12% | [11]; at 100.0 µM -25% | [12]; at 1.2 µM -10% | [12]; at 3.7 µM -19% | [12]; at 11.0 µM -18% | [12]; at 33.0 µM -13% | [12]; at 100.0 µM -24% | [13]; at 50.0 µM 37.2% | [14]; at 1.2 µM -18% | [14]; at 3.7 µM 2% | [14]; at 11.0 µM 6% | [14]; at 33.0 µM -1% | [14]; at 100.0 µM 7%

CCCCCCCCCCCCCCC(C(=O)[O-])[n+]1ccccc1 (stereo unspecified)
inactive: [1]; at 1.2 µM 2% | [1]; at 3.7 µM 2% | [1]; at 11.0 µM 2% | [1]; at 33.0 µM -1% | [2]; at 1.2 µM -1% | [2]; at 3.7 µM -3% | [2]; at 11.0 µM -4% | [2]; at 33.0 µM -6% | [2]; at 100.0 µM 6% | [3]; at 1.2 µM 0% | [3]; at 3.7 µM 4% | [3]; at 11.0 µM 4% | [3]; at 33.0 µM 3% | [3]; at 100.0 µM 39% | [4]; at 1.2 µM 2% | [4]; at 3.7 µM -4% | [4]; at 11.0 µM 2% | [4]; at 33.0 µM -2% | [5]; at 1.2 µM 3% | [5]; at 3.7 µM 9% | [5]; [16] 9% | [5]; at 11.0 µM 3% | [5]; at 33.0 µM 4% | [5]; [17] 20% | [6]; at 1.2 µM 3% | [6]; at 3.7 µM 1% | [6]; [16] -2% | [6]; at 11.0 µM -7% | [6]; at 33.0 µM -2% | [7]; at 1.2 µM -2% | [7]; at 3.7 µM 13% | [7]; at 11.0 µM 0% | [7]; at 33.0 µM 2% | [8]; [16] 12% | [8]; [17] 45% | [9]; [16] 8% | [9]; [17] 26% | [10]; at 1.2 µM 2% | [10]; at 3.7 µM -27% | [10]; [16] 5% | [10]; at 11.0 µM 0% | [10]; at 33.0 µM -8% | [11]; at 1.2 µM 0% | [11]; at 3.7 µM 0% | [11]; at 11.0 µM -1% | [11]; at 33.0 µM 7% | [15]; at 1.2 µM 0% | [15]; at 3.7 µM -3% | [15]; at 11.0 µM -12% | [15]; at 33.0 µM -18% | [12]; at 1.2 µM 0% | [12]; at 3.7 µM -3% | [12]; at 11.0 µM -2% | [12]; at 33.0 µM 13% | [13]; [16] -15% | [13]; [17] 51% | [14]; at 1.2 µM 3% | [14]; at 3.7 µM 8% | [14]; at 11.0 µM 24%
active: [1]; at 100.0 µM 91% | [4]; at 100.0 µM 95% | [5]; at 50.0 µM 98.5% | [5]; at 100.0 µM 97% | [6]; [17] 97% | [6]; at 50.0 µM 99% | [6]; at 100.0 µM 95% | [7]; at 100.0 µM 90% | [8]; at 50.0 µM 98.8% | [9]; at 50.0 µM 95.8% | [10]; [17] 91% | [10]; at 50.0 µM 97.3% | [10]; at 100.0 µM 85% | [11]; at 100.0 µM 83% | [15]; at 100.0 µM 99% | [12]; at 100.0 µM 95% | [13]; at 50.0 µM 98% | [14]; at 33.0 µM 81% | [14]; at 100.0 µM 97%
